Results: PubChem BioAssay AID540308 (The Scripps Research Institute Molecular Screening Center, 2011)
The campaign covered roughly 360,000 compounds. About 3,500 (0.97%) were called active.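 The calls were made as follows: active = activation above a per-plate cutoff, the mean activation of sample wells on that plate plus 3 SD (cut at about 8% in these data); inactive = the rest.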 The entries come from a sample that favours actives as a whole.

target: Melanocortin receptor 4 (Homo sapiens) (UniProt P32245); assay: activators of MC4R beta-arrestin recruitment – cell-based, luminescence, agonist arm of biased-ligand search, primary screen (AID 540308); conditions: U2OS MC4R beta-arrestin complementation, at 8.9 µM, active compounds read high, percent of melanotan II response, DMSO zero
Sequence (P32245 whole entry, looked up): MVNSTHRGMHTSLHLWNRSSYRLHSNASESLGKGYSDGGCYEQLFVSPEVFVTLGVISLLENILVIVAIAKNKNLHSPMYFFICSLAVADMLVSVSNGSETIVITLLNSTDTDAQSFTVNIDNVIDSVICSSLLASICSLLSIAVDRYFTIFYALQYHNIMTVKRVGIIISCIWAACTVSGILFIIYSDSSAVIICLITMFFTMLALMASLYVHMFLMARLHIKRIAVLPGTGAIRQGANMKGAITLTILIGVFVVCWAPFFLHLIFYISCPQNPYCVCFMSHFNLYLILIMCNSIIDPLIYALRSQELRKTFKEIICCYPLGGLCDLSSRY

Compound	activation
COc1ccc(CC(=O)Nc2c(C(N)=O)oc3ccccc23)cc1	-1.72% (inactive)
COc1cc(C#Cc2ccc3cc(CCCO)oc(=O)c3c2)cc(OC)c1	-2.63% (inactive)
CC(C)CN1CCC1(C)C(=O)Nc1ccc(OC(F)F)cc1 (stereo not drawn)	0.55% (inactive)
Cc1ccc(O)c(NC(=S)NC(=O)COc2ccc(Br)cc2)c1	19.5% (active)
COC(=O)c1ccc(S(=O)(=O)N2CCC(c3nc4ccccc4o3)CC2)cc1	-0.95% (inactive)
CC1(C)CN(CCc2ccccc2)C(=O)[C@H]1CC(=O)Nc1ccc(Br)cc1	1.43% (inactive)
CC(=O)c1ccc(NC(=O)c2sc3nc4n(c(=O)c3c2C)CCCCC4)cc1	-2.88% (inactive)
COc1cccc(-c2cc3nc(NCc4ccccc4OC)n(C)c(=O)c3s2)c1	6.31% (inactive)
Cc1nc2c(OCc3cccc(Cl)c3)cccn2c1N(C)CC1CC1	-0.13% (inactive)
CCN(CC)c1ccc(/C=N/NC(=O)CNC(=O)c2cccs2)cc1	-1.48% (inactive)
CCCS(=O)(=O)NC(=O)C1(C)CCCN(C(=O)c2cc(C)on2)C1 (stereo not drawn)	1.12% (inactive)
Fc1ccc(-c2csc(-c3ccc(C4SCCS4)cc3)n2)cc1F	1.21% (inactive)
O=[N+]([O-])c1cccc(C=NN=Cc2ccccc2O)c1	9.24% (active)
CC1(C(=O)NS(=O)(=O)c2ccccc2)CCN1C(=O)Cc1ccc(-c2ccccc2)cc1 (stereo not drawn)	-1.08% (inactive)
O=C(O)c1ccc(/C=N/NC(=S)NCc2ccccc2)cc1	0.6% (inactive)
Cc1ccc(S(=O)(=O)NCCC(=O)NCc2ccc(Cl)cc2)cc1C	-1.43% (inactive)
CC(C)(C)c1ccc(S(=O)(=O)NC(=O)C2(C)CCN2C(=O)CC2CC2)cc1 (stereo not drawn)	-2.01% (inactive)
CCOC(=O)C1=C(CN2CCc3ccccc32)NC(=O)NC1c1ccc(Cl)cc1 (stereo not drawn)	6.41% (inactive)
CCNC(=O)C1(C)CCN(Cc2ccc(C(=O)OCC)o2)C1 (stereo not drawn)	-1.16% (inactive)
C=CCC(NC(=O)Cc1ccccc1)C(=O)NCCC (stereo not drawn)	-0.94% (inactive)
COc1ccc(S(=O)(=O)Nc2ccc3cn[nH]c3c2)cc1[N+](=O)[O-]	-0.37% (inactive)
CC(C)Cc1ccc(-c2cc3nc(NCc4cccc(Cl)c4)ccn3n2)cc1	-1.5% (inactive)

Compound	activation
COCCCNC(=O)c1ccc(-c2c(C)noc2C)c2ccoc12	-0.44% (inactive)
COc1cccc(CNc2nc(NCc3ccccc3OC)nc3ccsc23)c1	-1.7% (inactive)
Cc1ccc(Sc2ccc(NC(=O)c3ccc(F)cc3)cc2C#N)cc1	17% (active)
COc1ccc(S(=O)(=O)NC(=O)C2(C)CCN2C(=O)COc2ccc(Cl)cc2)cc1 (stereo not drawn)	-1.47% (inactive)
COCCCNC(=O)c1cccc2c(-c3ccc(O)c(OC)c3)coc12	0.52% (inactive)
COc1ccc(-c2[nH]ncc2/C=N/NC(=O)c2cc(Br)ccc2O)c(OC)c1	0.86% (inactive)
N#C/C(=C\c1cccnc1)C(=O)Nc1ccc(SC(F)F)cc1	-1.77% (inactive)
CC(=O)Nc1cccc(-c2cc3nc(NCc4cccnc4)n(C)c(=O)c3s2)c1	0.57% (inactive)
CS(=O)(=O)/C(C#N)=C/c1cccn1S(=O)(=O)c1ccc([N+](=O)[O-])cc1	-0.77% (inactive)
Cc1ccccc1S(=O)(=O)NC(=O)C1(C)CCN1C(=O)C1(c2ccc(Cl)cc2)CC1 (stereo not drawn)	0.06% (inactive)
COc1ccc(CC(=O)Nc2cc(S(=O)(=O)N3CCCCC3)ccc2N2CCN(C)CC2)cc1	-2.51% (inactive)
CCN1CCN(CCNC(=O)c2ccc3c(c2)NC(=O)/C(=C\c2cccc(Cl)c2)S3)CC1	-0.09% (inactive)
OC[C@H]1O[C@@H](c2nc(-c3nc(-c4ccc(F)cc4)no3)cs2)[C@H](O)[C@@H](O)[C@H]1O	-1.58% (inactive)
CCc1nc2ccc(C(=O)Nc3cc(-c4ccccc4)ccc3OC)cn2c1N(CC)CC(=O)N(C)C	1.77% (inactive)
COc1ccc(S(=O)(=O)NC(=O)C2(C)CCN2C(=O)c2ccccc2CCc2ccccc2)cc1 (stereo not drawn)	-2.22% (inactive)
O=C(COc1ccc2c(c1)CCC2)N1CCN(c2ccc(F)cc2)CC1	0.92% (inactive)
O=C(NNc1cc(Cl)ccc1Cl)c1cccnc1Cl	-2.02% (inactive)
N#CCC(=O)N/N=C/c1cn(Cc2ccc3ccccc3c2)c2ccccc12	11.1% (active)
COc1cccc(NC(=O)C2(C)CCN2C(=O)CCC2CCCC2)c1 (stereo not drawn)	2.96% (inactive)
N#Cc1nc(-c2cccc3ccccc23)oc1N	-1.15% (inactive)
Cc1ccccc1N/N=C/c1ccc(N2CCOCC2)cc1	-1.27% (inactive)
Cc1ccc(-c2csc(NC(=O)Cn3[nH]c(=O)c4ccccc4c3=O)n2)cc1	16.1% (active)

Compound	activation
CC(C)(C)C(=O)Nc1ccc(C(=O)N/N=C/c2ccccc2OC(=O)c2ccc(Cl)cc2Cl)cc1	-0.61% (inactive)
CCC(=O)c1ccc(OCC(=O)Nc2ccc(N3CCCCC3)cc2)cc1	3.06% (inactive)
Cc1cccc(NC(=S)Nc2ccc(Cl)c(Cl)c2)c1	8.62% (active)
Cc1ccc(-n2nc3cc(Cl)c(NC(=O)c4ccco4)cc3n2)cc1	9.62% (active)
COc1ccccc1CNC(=O)c1cc(-c2cc(Cl)ccc2C)n[nH]1	-0.81% (inactive)
NS(=O)(=O)c1ccc(NC(=S)Nc2ccc(Br)c(Cl)c2)cc1	-1.38% (inactive)
COc1ccc2oc(=O)cc(-c3cc4ccccc4o3)c2c1	8.24% (active)
COc1ccc(CCNC(=O)Nc2ccc3c(c2)c(=O)n(C)n3C)cc1OC	1.3% (inactive)
CCCNC(=O)C1(C)CCN(Cc2csc(-c3ccc(Cl)cc3)n2)C1 (stereo not drawn)	-0.8% (inactive)
Cc1ccc(C)c(N2CCN(C(=O)CCCCCn3c(=S)[nH]c4ccc(N5CCOCC5)cc4c3=O)CC2)c1	-2.66% (inactive)
Cc1ccc(-n2nc(C)c(/C=N/NC(=O)c3cccs3)c2Cl)cc1	20.9% (active)
NCCCNC(=S)NCCCN(Cc1ccc(Cl)cc1)c1ccc(Br)cn1	5.16% (inactive)
O=C(COC(=O)CCCN1C(=O)c2cccc3cccc(c23)C1=O)NC1CCS(=O)(=O)C1 (stereo not drawn)	0.21% (inactive)
Cc1ccc(F)c(S(=O)(=O)NC(=O)C2(C)CCN2C(=O)c2ccco2)c1 (stereo not drawn)	0.44% (inactive)
CC(=O)Nc1ccc(CNc2nc(NCCN(C)C)nc3cc(-c4ccccc4)sc23)cc1	0.89% (inactive)
CCOC(=O)C1=C(O)/C(=C/c2ccc(OCC(=O)Nc3ccc(C)cc3)cc2)N=C1C	16.8% (active)
COc1ccc(-c2coc3c(C(=O)NC(C)C)cccc23)c(C)c1	0.44% (inactive)
COc1ccc(S(=O)(=O)NNC(=O)Nc2ccc(C)cc2)c(OC)c1	0.62% (inactive)
CNc1cnc(-c2cc(OC)c(OC)c(OC)c2)cn1	0.24% (inactive)
Cc1ccc2nc(-c3ccccn3)cc(C(=O)Nc3ccc4c(c3)OCO4)c2c1	8.55% (active)
COc1cc(OC)c(C(=O)OCC(=O)N2CC(=O)Nc3ccccc32)cc1OC	-2.02% (inactive)
CC(C)(C(=O)N1CCC1(C)C(=O)NS(=O)(=O)c1ccc(Br)cc1)c1ccccc1 (stereo not drawn)	-0.16% (inactive)

Compound	activation
O=c1[nH]cnc2c1c(-c1ccccc1)cn2-c1ccc(F)cc1	8.69% (active)
Cc1ccsc1/C=N/Nc1ccc(Cl)nn1	12.3% (active)
CC(C)(C)c1nnc2sc(SCC(O)=C(C#N)c3nc4ccccc4[nH]3)nn2c1=O	-0.79% (inactive)
Cc1ccc(-c2cnc(C(O)c3cccc(C)c3C)[nH]2)cc1 (stereo not drawn)	-0.77% (inactive)
COc1ccc(CC(=O)Nc2sc(Cc3ccccc3)c(C)c2C(N)=O)cc1	9.06% (active)
CC(C)NC(=O)C1(C)CCCCN1Cc1cccc(C(F)(F)F)c1 (stereo not drawn)	1.6% (inactive)
O=C(CCc1ccccc1)Nc1ccnn1C1CCN(Cc2ccc(OCCO)cc2)CC1	1.84% (inactive)
NC(=O)C1CCN(C(=O)c2cn(-c3ccccc3)nc2-c2cccnc2)CC1	8.8% (active)
CCn1c(C(O)c2cc(OC)ccc2OC)nc2ccccc21 (stereo not drawn)	-1.32% (inactive)
Cc1cccnc1C(NC(=O)C1CCN(Cc2ccc(Cl)c(Cl)c2)CC1)c1ccc(Cl)cc1 (stereo not drawn)	-0.01% (inactive)
CC(=O)OC[C@@H]1CN(Cc2ccccc2)C[C@H](n2cnc3c(NCc4ccco4)ncnc32)O1	-2.47% (inactive)
O=C(NC(=S)Nc1cccc2c(O)cccc12)c1cccc(Br)c1	30.6% (active)
Cc1cccc2sc(N(CCCN(C)C)C(=O)CCS(=O)(=O)c3ccccc3)nc12	-2.28% (inactive)
Cc1ccc(SCC(=O)N2CCN(c3ccc(F)cc3)CC2)cc1	-0.3% (inactive)
O=C(CCCOc1ccccc1)NCc1ccco1	-0.5% (inactive)
O=C(NCc1ccccc1)C1CCCN(c2nc3ccsc3c(=O)s2)C1 (stereo not drawn)	8.43% (active)
CCc1nc2c(OCCOc3ccccc3)cccn2c1N(C)C(=O)c1cccs1	0.14% (inactive)
COc1ccc(-n2nnc3c(=O)n(CC(=O)OCc4ccccc4)cnc32)cc1	1.74% (inactive)
COC(=O)c1cc(C(=O)N(Cc2ccccc2)c2ccccn2)cc([N+](=O)[O-])c1	2.05% (inactive)
COc1ccc(NC(=O)CN(C)C(=O)c2cc(-c3ccc(C)o3)nc3ccccc23)cc1	-0.83% (inactive)
CCc1ccc(Nc2ncc3c(n2)CC(c2ccco2)CC3=O)cc1 (stereo not drawn)	9.92% (active)
CCc1nc2ccc(C(=O)N3CCC(O)(Cc4ccccc4)CC3)cn2c1N(C)C(=O)Cc1ccccc1	-0.81% (inactive)
